The values that follow come from PubChem BioAssay (Tox21).

Results filed as inconclusive are left out. A call without a number means that no potency is given here. The source made the active and inactive calls. The call rests on the fitted dose curve; in most records, active means well fitted inhibition curve with a large enough effect in the repeat runs; inconclusive means weak or mixed curves; inactive means flat fitted curve, though single readings scatter.

A short description of the experiment: qHTS assay to identify small molecule HDAC inhibitors (AID 1259364). Further: top concentration of the series differs between compounds; nearly all actives have a fitted effect of over 45% in size. The settings on record: HCT-116 HDAC-Glo I/II luminescence, 2 h; series mostly up to 92.4 µM. From the text: U.S. Tox21 Program National Center for Advancing Translational Sciences [NCATS] NIH Chemical Genomics Center [NCGC] U.S. Environmental Protection Agency [EPA] National Institutes of Environmental Health Sciences [NIEHS] National Toxicology Program [NTP] U.S. Food and Drug Administration [FDA] Tox21 Assay Overview: Histone deacetylases (HDACs) are a group of epigenetic enzymes that regulate gene expression by histone deacetylation. HDACs are capable of introducing epigenetic modifications and such aberrations contribute to the onset and progression of several human diseases, thus making HDACs a popular therapeutic target. For identifying endogenous class I/II HDAC inhibitors a homogenous, luminogenic HDAC I/II cell based assay was used to measure the relative activity of class I and II HDACs from cells. Wild type HCT-116 cells were used to screen Tox21 libraries for identifying class I/II HDAC inhibitors.
Tox21 Assay Protocol Summary: HCT-116 cells were dispensed at 1,500 per well in 5uL of culture medium into white solid bottom 1536-well plates (Greiner Bio-One, Monroe, NC) using a Multidrop Combi (Thermo Scientific, Waltham, MA) dispenser. The assay plates were incubated at 37 C and 5% CO2 for an overnight, and then 23nL of compounds dissolved in DMSO and positive control were transferred using a Pintool station (Wako, San Diego, CA). The assay plates were incubated at 37C and 5% CO2 for 2hr. After compound treatment, 4uL of HDAC-Glo reagent (Promega Corporation, Madison, WI) was added to each well of the assay plates using Flying Reagent Dispenser (FRD, Aurora Discovery, San Diego, CA) and incubated the assay plates at room temperature for 30min. The luminescence signal was quantified using a ViewLux plate reader (Perkin Elmer, Shelton, CT).
Regarding `O=C(O)CC(C(=O)O)S(=O)(=O)O` (stereo not given), the Potency entry was “inactive”. Turning to `CCCC(=O)O[C@]1(C(=O)CC)CC[C@H]2[C@@H]3CCC4=CC(=O)CC[C@]4(C)[C@H]3[C@@H](O)C[C@@]21C`, the Potency result is “inactive”. As for `C=C(C)C(=O)OCCOCCOCCOCCOC(=O)C(=C)C`, the Potency result was “inactive”. `C=CCCC(=O)O`: the Potency result is “inactive”. For the compound `CC/C=C\CCOC(C)OCC` (stereo not given), the Potency result is “inactive”. For the compound `COc1cccc(OC)c1C(=O)N[C@@H]1C(=O)N2[C@@H]1SC(C)(C)[C@@H]2C(=O)O`, the Potency entry was “inactive”. `CC[N+](CC)(CC)CCOc1cccc(OCC[N+](CC)(CC)CC)c1OCC[N+](CC)(CC)CC`: the Potency entry was “inactive”. In the case of `CC(C)=CCC/C(C)=C/C#N`, the Potency entry is “inactive”. For the compound `CCOc1ccc2nc(S(N)(=O)=O)sc2c1`, the Potency entry was “inactive”. On the same count and under the same terms, for `O=C(O)CNC(=O)c1ccc(CO)o1` the value was “inactive”.

`CC(C)NNC(=O)c1ccncc1`: the Potency result is “inactive”.

Consider `O=C1NC(=O)C2CC=CCC12` (stereo not given), for which the Potency result is “inactive”. `COc1cc(C)nc(-n2nc(C)cc2OC)n1`: the Potency entry is “inactive”. On to `C[C@H]1C[C@H]2[C@@H]3CCC4=CC(=O)C=C[C@]4(C)[C@H]3C(=O)C[C@]2(C)[C@@]1(O)C(=O)CO`, for which the Potency result was “inactive”. Still for that read-out and setting: for `CC[C@H]1OC(=O)[C@H](C)[C@@H](O[C@H]2C[C@@](C)(OC)[C@@H](O)[C@H](C)O2)[C@H](C)[C@@H](O[C@@H]2O[C@H](C)C[C@H](N(C)C)[C@H]2O)[C@](C)(OC)C[C@@H](C)C(=O)[C@H](C)[C@@H](O)[C@]1(C)O` the value was “inactive”; for `Nc1ccn([C@@H]2O[C@H](CO)[C@@H](O)C2(F)F)c(=O)n1`, “inactive”; for `CO[C@@]1(NC(=O)C(C(=O)O)c2ccc(O)cc2)C(=O)N2C(C(=O)O)=C(CSc3nnnn3C)CO[C@@H]21` (stereo not given in full), “inactive”. On to `C=CN1CCCCCC1=O`, for which the Potency entry was “inactive”. Consider `OCCCCCO`, for which the Potency entry was “inactive”. In the case of `CCCCc1ccc2c(n1)[C@@H](c1ccc(OC)cc1C[C@H](C)C(=O)O)[C@H](C(=O)O)[C@H]2c1ccc2c(c1)OCO2`, the Potency entry is “inactive”. For the compound `CCCC(C)C(=O)OCC` (stereo not given), the Potency entry is “inactive”.

For the compound `Nc1c2c(nc3c1CCC3)CCCC2`, the Potency result is “inactive”. As for `CC(=O)OCC(=O)[C@@]1(O)[C@H](C)C[C@H]2[C@@H]3CCC4=CC(=O)C=C[C@]4(C)[C@@]3(F)[C@@H](O)C[C@@]21C`, the Potency result is “inactive”. With `CC1(C)[C@@H]2CC[C@@]1(C)[C@H](O)C2`, the Potency entry was “inactive”.

As for `Cc1ccc(-c2ccccc2C#N)cc1`, the Potency result is “inactive”. `COc1c(N2CCNC(C)C2)c(F)cc2c(=O)c(C(=O)O)cn(C3CC3)c12` (stereo not given): the Potency entry is “inactive”.

As for `Cc1c(N)c(=O)n(-c2ccccc2)n1C`, the Potency entry is “inactive”. Take `Cc1ccc(C(=O)Nc2ccc(S(=O)(=O)O)c3cc(S(=O)(=O)O)cc(S(=O)(=O)O)c23)cc1NC(=O)c1cccc(NC(=O)Nc2cccc(C(=O)Nc3cc(C(=O)Nc4ccc(S(=O)(=O)O)c5cc(S(=O)(=O)O)cc(S(=O)(=O)O)c45)ccc3C)c2)c1`: the Potency result was “inactive”. In the case of `C[C@@H]1C[C@H]2[C@@H]3C[C@H](F)C4=CC(=O)C(Cl)=C[C@]4(C)[C@@]3(F)[C@@H](O)C[C@]2(C)[C@@]1(O)C(=O)CO`, the Potency result was “inactive”. As to `CCCc1ncc(C[n+]2ccccc2C)c(N)n1`, the Potency result was “inactive”. Turning to `C=COC(=O)C(C)(CC)CCC(C)C` (stereo not given), the Potency entry is “inactive”. Turning to `C[N+]1(CC2COC(c3ccccc3)(c3ccccc3)O2)CCCCC1` (stereo not given), the activity change, negative = inhibition is 0.669% [at 19 µM] (inactive). `CC(=O)NC(=O)c1ccccc1O`: the Potency result is “inactive”.

For the compound `CC(C)(C)OC(=O)c1cccc(N)c1`, the Potency entry was “inactive”. Same read-out and setting: with `CC(C)(C)c1ccc(-c2ccc(C(C)(C)C)cc2)cc1` the entry was “inactive”; with `COc1ccc2cc1Oc1cc3c(cc1OC)CC[N+](C)(C)[C@H]3Cc1ccc(cc1)Oc1c(OC)c(OC)cc3c1[C@@H](C2)[N+](C)(C)CC3`, “inactive”. `Cc1coc2ccccc2c1=O`: the Potency entry was “inactive”. Same read-out and setting: for `[Ca+2]` the value was “inactive”; for `CC(C)CCCO`, “inactive”. Still for that read-out and setting: with `CCCCOCCOC(=O)COc1cc(Cl)c(Cl)cc1Cl` the entry was “inactive”.
